Data published in PubChem BioAssay AID931 (National Center for Advancing Translational Sciences (NCATS), 2007).
Inconclusive results are not listed. Activity calls are given as the source filed them. The call rests on the fitted dose curve; in most records, active means well fitted cell-killing curve with a large enough effect; inconclusive means small, poorly fitted or top-dose-only effect; inactive means flat fitted curve, though single readings scatter.

Assay: Confirmation and Secondary Assay for Modulators of Hemoglobin Beta Chain Splicing at IVS2 654 locus: Cytotoxicity
Conditions: HBB IVS2-654 splicing reporter cells
Description: NIH Chemical Genomics Center [NCGC]
NIH Molecular Libraries Screening Centers Network [MLSCN]
PI Name: Dr. Ryszard Kole
Modulation of Alternative Splicing as Therapy
Abnormal splicing is associated with a number of diseases, including cancer and genetic diseases such as cystic fibrosis, muscular dystrophy and beta-thalassemia. Alteration of disease associated splicing patterns provides a promising target for treatment. […] Mutations in the second intron of the b-globin gene at positions 654 or 705 are clinically relevant and cause mis-splicing which results in an out of frame gene product.
Examination of toxicity of select compounds in EGFP-654 HeLa Cells
HeLa cell lines were stably transfected with a construct in which the EGFP (enhanced green fluorescent protein) cDNA was interrupted by the second intron of the beta-globin gene (IVS2-654). The ISV2 intron contains mutations which cause mis-splicing of EGFP and premature termination of EGFP which results in a nonfluorescent protein product. […] Expression of the transgene was driven by the CMV promoter. Compounds, and related structures identified in the primary screen as potential splicing modulation were examined for their effects on cell toxicity in this follow up assay .
NCGC Assay Protocol Summary:
Toxicity Screening. Freshly thawed HeLa EGFP-654 cells were seeded in 5 ul of optimem media (Invitrogen) containing 2 % fetal calf serum (Hyclone) and 1x penicillin/streptomycin (Invitrogen) at a concentration of 500 cells per well in 1536-well plates. Cells were incubated overnight at 37C in 5% CO2. The next day, cells were treated with DMSO, 500 nM antisense ISV2 654 PNA control oligo, or library compound and allowed to grow at 37C in 5% CO2 for 2 days. Cells were treated with 5 ul/well of freshly prepared ATPlite (Perkin Elmer) and cells were allowed to lyse at room temperature for 5 minutes. Luminescence was captured on an Viewlux CCD imager (Perkin Elmer) using a 15 second integration time and cell death was measured by comparing compound treatments to DMSO treatment (no cell death). […]

Compound	Potency
O=c1[nH]cc(F)c(=O)[nH]1	12.6 µM (active)
CC(=O)[O][Hg][c]1ccccc1	12.6 µM (active)
[Cl-].[Cl-].[Hg+2]	0.398 µM (active)
